“And” between values parts separate entries of the source, which are not always exact repeats. Identical values can stand only once. Inconclusive results are not listed. Entries that show only a call come without a potency. Unmarked numbers belong to inactive results. The source made the active and inactive calls. Calls follow the shape of the dose curve; as a rule, active = well fitted curve in the direction sought with a large enough effect; inconclusive = small, poorly fitted or top-dose-only effect, or another doubt; inactive = no such curve, though single readings can be large; an effect the other way counts as inactive or inconclusive.
Columns and labels:
[1] = molecular target: Cytochrome P450 3A7 (Homo sapiens) (UniProt P24462); assay: Cytochrome P450 family 3 subfamily A member 7 (CYP3A7) small molecule antagonists: luciferase biochemical qHTS assay (AID 1963596); conditions: P450-Glo CYP3A7 enzyme luminescence, 1 h; series mostly up to 57.4 µM; also: nearly all actives have a fitted effect of over 40% in size
Sequence of Cytochrome P450 3A7 (Homo sapiens) (P24462 whole entry, looked up): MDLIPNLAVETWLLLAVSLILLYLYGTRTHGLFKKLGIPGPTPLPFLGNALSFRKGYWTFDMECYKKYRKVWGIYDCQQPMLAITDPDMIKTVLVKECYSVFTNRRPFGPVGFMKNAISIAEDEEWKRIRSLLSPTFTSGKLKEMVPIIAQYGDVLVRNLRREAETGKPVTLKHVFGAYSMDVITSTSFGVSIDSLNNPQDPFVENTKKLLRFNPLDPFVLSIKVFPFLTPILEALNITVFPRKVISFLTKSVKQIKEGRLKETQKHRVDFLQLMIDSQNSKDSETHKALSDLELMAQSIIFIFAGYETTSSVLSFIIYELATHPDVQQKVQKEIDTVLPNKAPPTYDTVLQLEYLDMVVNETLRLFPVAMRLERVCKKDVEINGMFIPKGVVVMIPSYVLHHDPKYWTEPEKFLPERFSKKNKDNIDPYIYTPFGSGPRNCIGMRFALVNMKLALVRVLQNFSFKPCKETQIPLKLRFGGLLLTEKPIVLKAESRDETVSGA
Procedure, shortened: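 P450-Glo luminescent assay: CYP3A7 enzyme converts a proluciferin substrate to luciferin, detected by luciferase reagent; light proportional to activity. Compounds in DMSO preincubated 10 min with enzyme-substrate mix at room temperature, then NADPH regeneration added for 1 h.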

[2] = Viability qHTS for spleen associated tyrosine kinase inhibitor (SYKi) naive MV4-11 cells (AID 1963823); conditions: MV4-11 AML viability, CellTiter-Glo luminescence, 72 h; series mostly up to 45 µM; also: nearly all actives have a fitted effect of over 40% in size; also: potency is read from the fitted curve at half-maximal effect
Procedure, shortened: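 Viability of MV4-11 AML cells lacking prior SYK inhibitor exposure is scored by CellTiter-Glo luminescence following 72 hr compound incubation at 37 C, 5% CO2, seeded at 500 cells per well.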

[3] = Viability qHTS for spleen associated tyrosine kinase inhibitor (SYKi) drug resistant MV4-11 cells (AID 1963824); conditions: SYKi-resistant MV4-11 viability, CellTiter-Glo, 72 h; series mostly up to 45 µM; also: nearly all actives have a fitted effect of over 35% in size; also: potency is read from the fitted curve at half-maximal effect
Procedure, shortened: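 SYK inhibitor-resistant MV4-11 AML cells, 500 per well, added to predispensed compounds and incubated 72 hr at 37 C, 5% CO2. Viability measured by CellTiter-Glo luminescence after 10 min at room temperature.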

[4] = Cellular viability qHTS for adrenocortical cancer (ACC) cell line SW-13 (AID 1963989); conditions: SW-13 ACC cells viability, CellTiter-Glo, 48 h; activity (max response): active compounds read low;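 also: cells grown in serum-free medium with ITS supplement; nearly all actives have a fitted effect of over 65% in size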
Procedure, shortened: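 Compound titrations (up to 46 uM final, in DMSO) were applied to SW-13 cells for 48 h at 37C/5% CO2. Reading used CellTiter-Glo after 20 min at room temperature; fitted curves yielded IC50 and efficacy.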

[5] = Cellular viability qHTS for adrenocortical cancer (ACC) cell line NCI-H295R (AID 1963990); conditions: CellTiter-Glo ATP luminescence, 48 h; series mostly up to 46.1 µM; also: nearly all actives have a fitted effect of over 60% in size
Procedure, shortened: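 Readout: CellTiter-Glo luminescence, 20 min RT. Exposure: 48 h, 37C/5% CO2. Cells: NCI-H295R, ITS-DMEM serum-free. Range: up to 46 uM. Analysis: 4PL fit, IC50 plus efficacy.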

Structure (SMILES)	Potency [1]	Potency [2]	Potency [3]	activity (max response) [4]	Potency [5]	activity change, negative = inhibition [1]	viability (% of control) [2]	viability, % of control [3]	activity change, negative = viability loss [5]
Cc1scc2c1N(C(=O)CN1CCN(C)CC1)c1ccccc1NC2=O	inactive	inactive	inactive	2.88%	inactive				
CC(=O)O[C@@H]1CC2C3CCc4cc(OC(=O)c5ccccc5)ccc4C3CCC2(C)[C@H]1OC(C)=O (stereo not given in full)	inactive	inactive	inactive	3.65%	inactive				
C[C@H]1COc2c(C3(N)CC3)c(F)cc3c(=O)c(C(=O)O)cn1c23	inactive	inactive	inactive	-1.24%	inactive				
CCn1cc(C(=O)O)c(=O)c2cc3c(cc21)OCO3	inactive	inactive	inactive	-2.41%	inactive				
O=C1c2ccccc2C(=O)C1c1ccccc1	inactive	inactive	inactive	5.96%	inactive				
O=C(O)Cc1cccc2ccccc12	inactive	inactive	inactive	3.96% and 12.8%	inactive				
Cc1nc(-c2ccc(Cl)cc2)oc1COC(C)(C)C(=O)O	inactive	inactive	inactive	-4.84%	inactive				
O=c1[nH]cnc2c1ncn2[C@@H]1O[C@H](CO)[C@@H](O)[C@H]1O	inactive	inactive	inactive	4.44%	inactive				
Cn1c(=O)c2[nH]c(Br)nc2n(C)c1=O	inactive	inactive	inactive	-1.12%	inactive				
CN1CCOC(c2ccccc2)c2ccccc2C1 (stereo not given)	inactive	inactive	inactive	-0.385%	inactive				
CC(C)(Oc1ccc(C2CC2(Cl)Cl)cc1)C(=O)O (stereo not given)	inactive	inactive	inactive	13.8% and -14.2%	inactive				
NCCNCCNCCNCCN				2.38%		14.5% [at 11.5 µM]	121% [at 9.25 µM]	109% [at 9.25 µM]	1% [at 9.17 µM]
CC(=O)NC(Cc1ccccc1)C(=O)O (stereo not given)	inactive	inactive	inactive	-3.3%	inactive				
C[C@H]1O[C@@H](n2cc(F)c(=O)[nH]c2=O)[C@H](O)[C@@H]1O	inactive	3.76 µM (active) and 2.35 µM (active)	2.11 µM (active) and 1.05 µM (active)	-3.76% and -5.78%	inactive				
CCCc1c2oc(C(=O)O)cc(=O)c2cc2c(=O)cc(C(=O)O)n(CC)c12	inactive	inactive	inactive	-2.58%	inactive				
O=C(Oc1ccccc1C(=O)O)c1ccccc1O	inactive	inactive	inactive	-2.11%	inactive				
CN(N=O)C(=O)N[C@@H]1[C@@H](O)[C@H](O)[C@@H](CO)O[C@@H]1O	inactive	inactive	inactive	0.228% and 12.5%	inactive				
CCCCOCCOC(=O)c1cccnc1	inactive	inactive	inactive	-1.25%	inactive				
CCCCCCCCCCCCCCCCCCO	inactive	inactive	inactive	-0.0263%	inactive				
C[C@]12CCC(=O)C=C1CC[C@@H]1[C@@H]2[C@@H](O)C[C@@]2(C)[C@H]1CC[C@]2(O)C(=O)CO	inactive	inactive	inactive	8.55% and 7.07%	inactive				
CC(O)CN(CCN(CC(C)O)CC(C)O)CC(C)O (stereo not given)	inactive	inactive	inactive	5.94%	inactive				
CC1(C)OC(=O)NC1=O	inactive	inactive	inactive	15.1%	inactive				
CN(C)CCOC(=O)COc1ccc(Cl)cc1	inactive	inactive	inactive	4.85%	inactive				
O=C1CC[C@H](C(=O)N2CCCCC2)N1	inactive	inactive	inactive	-2.75%	inactive				
O=C(O)COc1nn(Cc2ccccc2)c2ccccc12	inactive	inactive	inactive	10.3%	inactive				
CN(C)c1ccc(O)c2c1C[C@H]1C[C@H]3[C@H](N(C)C)C(=O)C(C(N)=O)=C(O)[C@@]3(O)C(=O)C1=C2O	inactive	20.9 µM (active)	20.9 µM (active)	-4.3% and 1.01%	inactive				

— PubChem BioAssay (NCATS)
